Screen size: about 390,000 compounds; about 910 (0.23%) were called active. Where a call stands in place of a potency, no number is given. Not shown: some 5% with an inconclusive outcome. The call rests on the fitted dose curve; in most records, active means well fitted inhibition curve with a large enough effect; inconclusive means small, poorly fitted or top-dose-only effect; inactive means no such curve, though single readings can be large or run the other way. For the sample, actives were picked, then their nearest neighbours and some compounds at random.
Potency means the concentration at half of the fitted maximal effect.

For this experiment, the target named is Ubiquitin carboxyl-terminal hydrolase 1 (Homo sapiens) (UniProt O94782). The experiment in a line: Inhibitors of USP1/UAF1: Primary Screen. Further: nearly all actives have a fitted effect of over 60% in size. The following applies: recombinant USP1/UAF1, Ub-Rhodamine cleavage fluorescence; series mostly up to 57.1 µM. The source says: Deubiquitinating enzymes (DUBs) are a class of enzymes that can cleave isopeptide bond formed between the C-terminal carboxylate of ubiquitin and a lysine side-chain amino group on the target protein. Among them, ubiquitin specific proteases (USPs) constitute the largest DUB family. Human USPs are emerging as promising targets for pharmacological intervention because of their connection to a number of human diseases, including prostate, colon and breast cancer (1, 2), pediatric acute lymphoblastic leukemia (3), and familial cylindromatosis (4). The advantage of inhibiting USPs lies in the potential specificity of therapeutic intervention that can lead to better efficacy and reduce nonspecific side effects. In a collaboration between the University of Delaware and the NIH Chemical Genomics Center, a high-throughput screen assay was developed to screen for USP1/UAF1 inhibitors. This miniaturized assay has a fluorescent read-out and is used to screen the NIH Molecular Libraries Small Molecule Repository (MLSMR) in order to identify a small molecule that inhibits USP1. NIH Chemical Genomics Center [NCGC] NIH Molecular Libraries Probe Centers Network [MLPCN] MLPCN Grant: DA030552 Assay Submitter (PI): Zhihao Zhuang, University of Delaware 1. Priolo, C., et al. (2006) The isopeptidase USP2a protects human prostate cancer from apoptosis. Cancer Res 66, 8625-8632 2. Popov, N., et al. (2007) The ubiquitin-specific protease USP28 is required for MYC stability. Nat Cell Biol 9, 765-774 3. De Pitta, C., et al. (2005) A leukemia-enriched cDNA microarray platform identifies new transcripts with relevance to the biology of pediatric acute lymphoblastic leukemia. Haematologica 90, 890-898 4. Kovalenko, A., et al. (2003) The tumour suppressor CYLD negatively regulates NF-kappaB signalling by deubiquitination. Nature 424, 801-805
Chain of Ubiquitin carboxyl-terminal hydrolase 1 (Homo sapiens) (O94782 whole entry, looked up): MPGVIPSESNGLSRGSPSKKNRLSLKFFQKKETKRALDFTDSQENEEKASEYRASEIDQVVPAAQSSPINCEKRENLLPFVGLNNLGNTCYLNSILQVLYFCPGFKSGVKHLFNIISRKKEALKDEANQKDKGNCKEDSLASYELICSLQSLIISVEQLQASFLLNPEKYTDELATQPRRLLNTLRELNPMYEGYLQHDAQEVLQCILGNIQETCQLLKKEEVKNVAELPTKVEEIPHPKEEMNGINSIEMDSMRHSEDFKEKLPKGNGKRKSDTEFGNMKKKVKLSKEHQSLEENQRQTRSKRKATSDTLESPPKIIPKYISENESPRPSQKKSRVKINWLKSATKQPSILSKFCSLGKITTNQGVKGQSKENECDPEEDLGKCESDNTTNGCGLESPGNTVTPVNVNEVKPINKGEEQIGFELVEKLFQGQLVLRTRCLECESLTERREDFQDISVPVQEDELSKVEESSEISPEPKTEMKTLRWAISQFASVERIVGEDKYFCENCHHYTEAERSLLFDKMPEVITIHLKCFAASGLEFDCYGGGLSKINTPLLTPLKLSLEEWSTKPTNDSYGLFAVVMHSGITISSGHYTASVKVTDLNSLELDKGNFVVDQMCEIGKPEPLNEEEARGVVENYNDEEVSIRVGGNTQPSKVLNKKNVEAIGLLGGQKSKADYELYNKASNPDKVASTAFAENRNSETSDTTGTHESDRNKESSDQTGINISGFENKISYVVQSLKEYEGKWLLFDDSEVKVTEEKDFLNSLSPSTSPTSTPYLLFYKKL
3 microliters of reagents (buffer in columns 3 and 4 as negative control and 1nM USP1/UAF1 complex in columns 1, 2, and 5-48) are dispensed into Greiner black solid bottom 1536-well assay plates. Compounds are then transferred via Kalypsys pin tool equipped with 1536-pin array (10nl slotted pins, V&P Scientific, San Diego, CA). Following an incubation step of 15 min at room temperature, 1ul of Ub-Rho substrate (150nM final concentration) is added to initiate the reaction. The plates are immediately centrifuged at 1000 rpm for 15 seconds, and subsequently transferred to a ViewLux high-throughput CCD imager (PerkinElmer) wherein kinetic measurements of fluorescence are acquired using 480 nm excitation/540 nm emission filter set (6 reads every 60 seconds, see Table 1). All reagents are diluted in an assay buffer consisting of 50mM HEPES (pH 7.8), 0.5mM EDTA, 0.1 mg/ml BSA, 1mM TCEP, and 0.01% Tween-20.
Take `CC(C)(C)c1ccc(C(=O)NCC(c2ccco2)S(=O)(=O)c2ccc(F)cc2)cc1` (stereo unspecified): the Potency entry is “inactive”. `O=C(CCl)N(Cc1cccc([N+](=O)[O-])c1)c1cccc(Cl)c1`: the Potency result is “inactive”. On to `CCCSc1ncc(Cl)c(C(=O)Nc2c(C(=O)Nc3ccccc3)oc3ccccc23)n1`, for which the Potency entry was “inactive”. For `COc1cccc(C(=O)Nc2ccc3oc(-c4ccc5ccccc5c4)nc3c2)c1` the value was “inactive”; for `Cc1ccc(CCNC(=O)c2nnc(Cc3cccc(F)c3)o2)cc1`, “inactive”; for `CN(C(=O)c1ccc2c(c1)N(Cc1cccc(Cl)c1)C(=O)c1ccccc1S2=O)C1CCCCC1` (stereo unspecified), “inactive”. For `O=C(CN1CCN(Cc2ccc(Cl)cc2)C1=O)NCc1ccc(F)cc1` the value was “inactive”; for `O=C(O)c1ccc(Cn2c(SCc3ccc(F)cc3)nc3ccncc32)cc1`, “inactive”. For `COc1cc(OC)c(NC(=O)c2cnc(N3CCCC3)nc2C)cc1Cl` the value was “inactive”; for `CC(C)n1cnc2c(NCc3ccccc3)cc(OCC3CCN(C)CC3)cc21`, 17.8 µM (active).

Consider `O=C(CSc1nc(=O)n(Cc2cccnc2)c2c1CCC2)Nc1ccc(F)cc1F`, for which the Potency result is “inactive”. Regarding `COc1cccc(C(=O)NCc2ccc3c(c2)CCN3C(=O)c2ccncc2)c1`, the Potency entry was “inactive”.

On to `CCN(CCCNC(=O)c1cc2c(=O)n(CC)c3ccccc3c2s1)Cc1ccccc1`, for which the Potency is 28.2 µM (active). In the case of `CCOC(=O)c1cccc(NC(=O)C(Cc2ccccc2)NS(=O)(=O)c2cccc3nsnc23)c1` (stereo unspecified), the Potency result was “inactive”. Then `Fc1ccc(Nc2nc(SCc3ccccc3Cl)nc3ccccc23)cc1`, with “inactive”; and `CC(C)NC(=O)c1nn(-c2ccccc2F)nc1CO`, with “inactive”; and `O=C(C1CCC(Cn2c(=O)c3sccc3n(Cc3ccccc3F)c2=O)CC1)N1CCCCC1` (stereo unspecified), with “inactive”. For `COc1ccc(-n2nc(C(=O)NCCc3ccc(Cl)cc3)c3c4ccccc4n(C)c3c2=O)cc1Cl` the value was “inactive”.

With `Cc1onc(-c2ccc(F)cc2F)c1C(=O)Nc1cccc(C(F)(F)F)c1`, the Potency result was “inactive”. Then `C#CCOCCOCCOCCNc1nc(N2CCOCC2)nc(N2CCN(C(=O)[C@H](Cc3ccc(O)cc3)n3cc(CCO)nn3)CC2)n1`, with “inactive”. Turning to `CC(C)(C)OC(=O)N1CCC(c2c(C(=O)NCc3ccccn3)cnn2-c2ccc(F)cc2)CC1`, the Potency result is “inactive”. Then `Cn1c(COc2ccccc2C(C)(C)C)nc2ccccc21`, with “inactive”; and `CSc1nn(Cc2cccc(C)c2)c(N)c1S(=O)(=O)c1ccccc1`, with “inactive”. For the compound `Cc1ccc(-c2cnc(NCc3ccc(C(C)C)cc3)n2C)cc1`, the Potency result is “inactive”. Consider `COc1ccc(C)cc1N(CC(=O)N1CCC(C)CC1)S(=O)(=O)c1ccc(C)cc1`, for which the Potency result was “inactive”. For `COc1ccc(CCNC(=O)c2cc3cccc4c3n2CC(C)S4)c(OC)c1OC` (stereo unspecified) the value was “inactive”; for `CN1C(=O)c2cccc3c(N)ccc(c23)C1=O`, 4.47 µM (active); for `CCC(=O)Nc1c(C(=O)N2CCN(c3ccc(F)cc3)CC2)oc2ccccc12`, “inactive”. Then `CCN1CCC(N(Cc2ccc(F)cc2)C(=O)Nc2cc(C)ccc2C)CC1`, with “inactive”; and `CCCCOc1ccc(C(=O)N2CC(=O)Nc3ccc(Br)cc3C2c2ccc(F)cc2)cc1` (stereo unspecified), with “inactive”; and `O=S(=O)(NCC(c1ccccc1)N1CCc2ccccc21)c1ccccc1` (stereo unspecified), with “inactive”. Then `CCOC(=O)c1c(C)[nH]c(CCC(=O)Nc2ccc(OC)c(OC)c2)c1C`, with “inactive”. Consider `Nc1ccc2nc3c(=O)[nH]c(=S)[nH]c3nc2c1`, for which the Potency was 28.2 µM (active).

For the compound `COc1ccc(C(=O)c2oc3ccccc3c2NC(=O)COc2cccc(C)c2)cc1`, the Potency entry is “inactive”. For `Cc1ccc2c(=O)c(C(=O)c3ccc(F)cc3)cn(CC(=O)NC3CCCCC3)c2n1` the value was “inactive”; for `CCN(C(=O)Cn1cnc2sc(C)c(S(=O)(=O)N3CCN(c4ncccn4)CC3)c2c1=O)c1ccccc1F`, “inactive”.

On to `Cc1ccc(Cl)cc1N1CCN(C(=O)c2cccn3c(=O)c4cc(Cl)ccc4nc23)CC1`, for which the Potency result is “inactive”.

For the compound `Cc1ccc(S(=O)(=O)/N=S(\C)C(C)C)cc1` (stereo unspecified), the Potency entry is “inactive”. With `Cc1c(-c2nsc(NC(=O)c3cccc(Cl)c3)n2)nnn1-c1ccccc1C(F)(F)F`, the Potency result was “inactive”. As to `CCn1c(=O)c2cc(C(=O)NCCc3ccc(Cl)cc3)sc2c2ccccc21`, the Potency entry is “inactive”. Then `CCc1ccc(CNC(=O)C2CCN(c3nn4cc(-c5ccc(F)cc5)nc4s3)CC2)cc1`, with “inactive”. For `Oc1ccc(N=Cc2sc3ccccc3c2Cl)cc1` the value was 25.1 µM (active); for `O=C(/C=C(O)/C=C/c1ccc(O)cc1)/C=C/c1ccc(O)cc1`, 28.2 µM (active); for `Brc1ccc(C2=CC(c3ccco3)n3ncnc3N2)cc1` (stereo unspecified), 31.6 µM (active).

Regarding `CC1=C(C(=O)OCC(C)C)C(c2ccc(OCc3ccccc3)cc2)N2C(=O)CCSC2=N1` (stereo unspecified), the Potency entry was “inactive”. On to `O=C(CCn1ccc2cc(S(=O)(=O)N3CCCC3)ccc21)NCc1cccc(Cl)c1`, for which the Potency entry was “inactive”.

The values are drawn from PubChem BioAssay AID743255 (National Center for Advancing Translational Sciences (NCATS), 2014).
